The values that follow come from PubChem BioAssay.

Calls of active or inactive are those of the source.

The nature of one test: basal S. cerevisiae growth modulation, no modifier, primary screen, OD600, strain BY4716, 24 h, basal condition (AID 1173). To be noted: OD600, 24 h, higher = more signal, called active from +8 up or from −8 down.
Take `CCc1cc2c(nc1CC)CCN(CCC(C)=NOC(C)CN1CCCc3nc(C)c(C)cc31)C2` (stereo not given): the z-score is -0.822 (inactive).
For `COC(=O)[C@@]1(Cc2ccc(OC)cc2)[C@H]2c3cc(C(=O)N4CCCC4)n(Cc4cc(F)c(F)c(F)c4)c3C[C@H]2CN1C(=O)c1ccccc1`, the z-score is 1.35 (inactive).
In the case of `CN1C(=O)C2C=CC(C(O)c3ccc(Br)cc3)N(N(c3ccccc3)c3ccccc3)C2C1=O` (stereo not given), the z-score was 0.431 (inactive).
With `CCOC(=O)NN=C1C[C@@H](O)[C@@H](O)[C@@H]2[C@@H]3C(=O)N(CC)C(=O)[C@@H]3CC[C@@H]12`, the z-score was 0.398 (inactive).
As for `O=C(CS)NCCCCCNC(=O)[C@@H]1C[C@@H]2C(=O)N[C@@H](Cc3ccccc3)C(=O)N2[C@@H]1c1ccc(O)cc1`, the z-score was -0.391 (inactive).
Same read-out and setting: for `C=CC[C@]1(C(=O)NCc2ccccc2)N=C(c2ccc(OCCCO)cc2)O[C@H]1c1ccccc1` the value was -0.127 (inactive); for `O=C1[C@H]2[C@H]3[C@H](O)[C@H](O)CC(=NOCc4ccccc4)[C@H]3CC[C@H]2C(=O)N1c1cccc(Oc2ccccc2)c1`, -0.47 (inactive).
Still for that read-out and setting: the value for `COC(=O)CC=C[C@@H](C)[C@H](OC)c1ccccc1Br` was -1.15 (inactive).
For the compound `CCN1C(=O)[C@H]2[C@H]3[C@H](O)C=CC(=O)[C@@H]3CC[C@H]2C1=O`, the z-score was -0.067 (inactive).

A short description of a further test: MM1S myeloma cell viability, profiling panel, resazurin fluorescence, basal, 24 h, PK04 Diversity Set (AID 1174).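 Also: MM1S multiple myeloma cell line; test concentration not given here.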 Conditions: higher = more signal, called active from +8 up or from −8 down. For orientation: Resazurin is reduced to fluorescent resorufin, in cell work by metabolically active cells.
Regarding `CC=CC1=C(CO)[C@H](O)[C@H]2O[C@H]2[C@H]1O`, the z-score was -0.667 (inactive).
In the case of `COCCNC(=O)OCC1CCCC2(CC(OC(=O)NCCc3ccc(F)cc3)CC(CCC(=O)N[C@@H](C)C(=O)OC)O2)O1` (stereo not given in full), the z-score is 0.899 (inactive).
For `CC(C)[C@H](NC(=O)OC(C)(C)C)[C@@H](O)CC(=O)OC(C)(C)C`, the z-score is 0.351 (inactive).
With `CCc1cc2c(nc1CC)CCN(CCC(C)=NOC[C@@H](O)COCc1ccco1)C2`, the z-score is -0.24 (inactive).
The same measure, in the same setting: the value for `CCOC(=O)[C@H](Cc1ccccc1)NC(=O)CCC1CC(OC(=O)NCc2ccc3c(c2)OCO3)CC2(CCCC(COC(=O)NCc3ccccc3)O2)O1` (stereo not given in full) was 0.637 (inactive); that for `C=CCOC(=O)[C@H]1[C@@H]2C(=O)O[C@@H](c3ccccc3)[C@@H](c3ccccc3)N2[C@@H](c2ccc(OCCOC(=O)[C@H]3C[C@H]4C(=O)N[C@@H](Cc5ccccc5)C(=O)N4[C@H]3c3ccc(O)cc3)cc2)[C@]12C(=O)Nc1ccccc12` was 1.17 (inactive); that for `C=CC[C@@H]1C=C[C@H](ON=C2c3cc(OC)ccc3O[C@H](c3cccc(OC)c3)[C@H]2O)[C@@H](CO)O1` was -1.15 (inactive).
In the case of `CC(C)(C)N1C(=O)[C@H]2[C@H]3[C@H](O)[C@H](O)CC(=NO[C@@H]4O[C@H](CO)[C@@H](O)[C@H](O)[C@H]4O)[C@@H]3CC[C@H]2C1=O`, the z-score is -0.236 (inactive).
`CC(C)=NOCc1cccc(-c2cc(-c3ccccc3)no2)c1`: the z-score was -0.862 (inactive).
`C[C@H]1CC[C@@H](C(=O)O)N[C@@H]1c1ccc(C#CCN(C)C)cc1`: the z-score was 0.584 (inactive).
Regarding `CO[C@H]1COC(=O)[C@H](C)NC(=O)[C@@H](C)COC(=O)CC=C[C@@H]1C`, the z-score was 0.0346 (inactive).
Take `COC(=O)CC=C[C@H](C)[C@H](CO)NS(=O)(=O)c1ccc(C)cc1`: the z-score is -0.701 (inactive).
`Cc1cc2c(nc1C)CCCN2CC(C)ON=C1[C@H]2CCn3c(=O)n(-c4ccccc4)c(=O)n3[C@H]2[C@H](O)[C@@H]2O[C@H]12` (stereo not given in full): the z-score is -0.222 (inactive).
On the same count and under the same terms, the value for `CC(C)OC(=O)C=C1C[C@@H](c2ccc(C#N)cc2)O[C@@H](c2ccc(C#N)cc2)O1` was -0.793 (inactive); that for `CO[C@H]1COC(=O)[C@H](C)COC(=O)CC=C[C@@H](C)[C@H](OC)COC(=O)CC=C[C@@H]1C` was -0.152 (inactive).
As for `CC(CCN1CCc2nc(-c3ccccc3)c(-c3ccccc3)cc2C1)=NO[C@@H](C)c1cn([C@H](CO)Cc2ccccc2)nn1`, the z-score is -0.996 (inactive).
Turning to `COc1ccc([Si](C)(C)[C@@H]2[C@@H](CC(=O)N3CCC[C@H]3CO)O[C@]3(C(=O)N(Cc4cccc(N5CCC5=O)c4)c4ccccc43)[C@H]2C)cc1`, the z-score is -2.64 (inactive).
Turning to `COc1ccccc1CN1C(=O)c2ccccc2[C@@H](C(=O)NCC(F)(F)F)[C@@H]1c1ccc(CO)cc1`, the z-score was -1.15 (inactive).
Same read-out and setting: the value for `[N-]=[N+]=NCc1ccccc1[C@@H]1OC(c2ccc(OCCCO)cc2)=N[C@]1(Cc1ccccc1)C(=O)N1CCOCC1` was -1.15 (inactive).
The same measure, in the same setting: the value for `CC(C)(C)OC(=O)CC[C@]1(C(=O)NCc2ccccc2)N=C(c2ccc(OCCCO)cc2)O[C@H]1c1ccccc1` was -0.768 (inactive); that for `CC1CC/C=C\[C@H]2OC34C=CCN(Cn5nnc6ccccc65)C(=O)[C@H]3N(CCO)C(=O)[C@@H]4C2C(=O)O1` (stereo not given in full) was 0.869 (inactive).
For the compound `CCOC(=O)CCN1C(=O)[C@H]2[C@H]3[C@H](O)C=CC(=O)[C@@H]3CC[C@H]2C1=O`, the z-score is 0.606 (inactive).
With `O=C1C[C@@H](O)[C@@H](O)[C@@H]2[C@@H]3C(=O)N(Cc4ccc5c(c4)OCO5)C(=O)[C@@H]3CC[C@@H]12`, the z-score is -0.0728 (inactive).
The same measure, in the same setting: for `CCN1C(=O)[C@H]2[C@H]3[C@H](O)[C@H](O)CC(=NO[C@@H]4O[C@H](CO)[C@@H](O)[C@H](O)[C@H]4O)[C@@H]3CC[C@H]2C1=O` the value was -0.596 (inactive).
The same measure, in the same setting: the value for `C#CCCCON=C1C[C@@H](O)[C@@H](O)[C@@H]2[C@@H]3C(=O)N(Cc4ccccc4)C(=O)[C@@H]3CC[C@H]12` was 0.582 (inactive).
Still for that read-out and setting: for `C[C@@H](c1ccccc1)N1C(=O)[C@H]2[C@H]3[C@H](O)[C@H](O)CC(=NNC(=O)OCc4ccccc4)[C@H]3CC[C@H]2C1=O` the value was -0.139 (inactive); for `COC(=O)[C@H](C)NC(=O)CCC1CC(OC(=O)NCc2cccc3ccccc23)CC2(CCCC(COC(=O)NCCc3ccc(Cl)cc3)O2)O1` (stereo not given in full), 0.319 (inactive); for `CCc1cc2c(nc1CC)CCN(CCC(C)=NOC(C)CN1CCCc3nc(C)c(C)cc31)C2` (stereo not given), -0.845 (inactive).
On to `COC(=O)[C@@]1(Cc2ccc(OC)cc2)[C@H]2c3cc(C(=O)N4CCCC4)n(Cc4cc(F)c(F)c(F)c4)c3C[C@H]2CN1C(=O)c1ccccc1`, for which the z-score was -2.23 (inactive).
As to `CN1C(=O)C2C=CC(C(O)c3ccc(Br)cc3)N(N(c3ccccc3)c3ccccc3)C2C1=O` (stereo not given), the z-score is -1.19 (inactive).
Same read-out and setting: for `CCOC(=O)NN=C1C[C@@H](O)[C@@H](O)[C@@H]2[C@@H]3C(=O)N(CC)C(=O)[C@@H]3CC[C@@H]12` the value was -0.621 (inactive).
Consider `O=C(CS)NCCCCCNC(=O)[C@@H]1C[C@@H]2C(=O)N[C@@H](Cc3ccccc3)C(=O)N2[C@@H]1c1ccc(O)cc1`, for which the z-score was 0.0755 (inactive).
For the compound `C=CC[C@]1(C(=O)NCc2ccccc2)N=C(c2ccc(OCCCO)cc2)O[C@H]1c1ccccc1`, the z-score was -0.223 (inactive).
Consider `O=C1[C@H]2[C@H]3[C@H](O)[C@H](O)CC(=NOCc4ccccc4)[C@H]3CC[C@H]2C(=O)N1c1cccc(Oc2ccccc2)c1`, for which the z-score was 0.968 (inactive).
As to `COC(=O)CC=C[C@@H](C)[C@H](OC)c1ccccc1Br`, the z-score is -0.397 (inactive).
Same read-out and setting: for `CCN1C(=O)[C@H]2[C@H]3[C@H](O)C=CC(=O)[C@@H]3CC[C@H]2C1=O` the value was 0.442 (inactive).
